From PubChem BioAssay (NCI)
This is part of a sample that, as a whole, favours compounds with a hit. Of some 79,000 tested, about 15% had one in any assay. No stated cut-off is given here; in the data, active means growth inhibition above about 70%; inactive means the rest.

Legend:
[1] = NCI Yeast Anticancer Drug Screen. Data for the rad50 strain (AID 155);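 further: 0% = growth of vehicle-only cultures of the same strain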; settings: S. cerevisiae rad50 strain growth inhibition; at 50.0 µM; active compounds read high
Outline: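 Inhibition values express reduced yeast growth in compound-treated cultures relative to vehicle-treated controls.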

[2] = NCI Yeast Anticancer Drug Screen. Data for the mec2-1 strain (AID 157); settings: S. cerevisiae mec2-1 strain, at 50.0 µM, active compounds read high
Outline: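 Each compound was tested on mec2-1 yeast, a strain altered in DNA damage repair or cell cycle control. Growth inhibition is reported relative to vehicle.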

[3] = NCI Yeast Anticancer Drug Screen. Data for the sgs1 mgt1 strain (AID 161);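 further: 0% = growth of cultures given vehicle only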; settings: S. cerevisiae sgs1 mgt1 strain, at 50.0 µM, active compounds read high
Outline: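 Genetically altered yeast, compound exposure, growth inhibition relative to vehicle.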

[4] = NCI Yeast Anticancer Drug Screen. Data for the cln2 rad14 strain (AID 165);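 further: 0% = growth equal to vehicle treated cultures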; settings: S. cerevisiae cln2 rad14 strain, at 50.0 µM, active compounds read high
Outline: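 Test compounds were added to cln2 rad14 yeast cultures; inhibition of growth was then determined by comparison with vehicle treatment.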

[5] = NCI Yeast Anticancer Drug Screen. Data for the bub3 strain (AID 167); settings: S. cerevisiae bub3 mutant strain, at 50.0 µM, active compounds read high
Outline: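 Steps: expose the mutant yeast strain to compound; grow alongside vehicle-treated cultures; measure growth; express inhibition against the vehicle cultures.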

[6] = NCI Yeast Anticancer Drug Screen. Data for the mlh1 rad18 strain (AID 175); settings: S. cerevisiae mlh1 rad18 strain growth inhibition; at 50.0 µM; active compounds read high
Outline: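 Inhibition values reflect reduced growth of mutant yeast versus vehicle-treated controls following compound exposure; the mutations affect DNA damage repair.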

Measured: growth inhibition

C1CCC(NCCNC2CCCCC2)CC1
inactive: [1] 11.8% | [2] -16.9% | [3] 5.5% | [4] 18.6% | [5] -2.8% | [6] 10.3%

CCCCCCCC(=O)N1CCCC(C)C1 (stereo not given)
inactive: [1] -7.8% | [2] -25.8% | [3] 9.3% | [4] -5.75% | [5] -35.3% | [6] -3.9%

CCCCCNC(=O)C(C)O (stereo not given)
inactive: [1] 5.6% | [2] -8.3% | [3] -9.7% | [4] -30.5% | [5] -2.2% | [6] 14.6%

Cn1c(=O)cc2n(C)c3ccccc3n2c1=O
inactive: [1] 33.1% | [2] 18.6% | [3] 1.2% | [4] -5.9% | [5] 6.2% | [6] 5.8%

Cc1c(Br)cc(Br)c(O)c1Br
inactive: [1] 37.3% | [2] 26.9% | [3] 23.7% | [4] -29.4% | [5] 9.1% | [6] 31.1%

C1OC1CO[C@H]1CO[C@H]2[C@@H]1OC[C@@H]2OCC1CO1 (stereo not given in full)
inactive: [1] -9.35% | [2] -2.4% | [3] 8.05% | [4] -30.5% | [5] 18.1% | [6] 2.25%

Cc1ccc(S(=O)(=O)NC2(C=O)CCCC3CCCCC32)cc1 (stereo not given)
inactive: [1] 33% | [2] 6% | [3] -5.45% | [4] -9.15% | [5] 0% | [6] 20.6%

Cc1ccc(N=NC2Sc3nc4ccccc4n3C2=O)cc1 (stereo not given)
inactive: [1] -7.1% | [2] 9.75% | [3] -0.7% | [4] -35.5% | [5] 16.3% | [6] 13.2%

CCCCCCCCCCCCOC1OC(COC(C)=O)C(OC(C)=O)C(OC(C)=O)C1OC(C)=O (stereo not given) (tested in a mixture with another compound)
inactive: [1] -7.9% | [2] -15.4% | [3] -15.6% | [4] -22.2% | [5] -2.45% | [6] -14.4%

CCn1c2ccccc2c2nnc(NCCCO)nc21
inactive: [1] -14.7% | [2] -31.3% | [3] -16.5% | [4] -1.25% | [5] -51.7% | [6] 7.55%

Cc1[nH]nc2c1NC(=O)OC(C)C2 (stereo not given)
inactive: [1] 11.8% | [2] -2.9% | [3] 0.9% | [4] -9.85% | [5] -2.85% | [6] 2.9%

CCC1(c2ccccc2)SCC(=O)NC1=O (stereo not given)
inactive: [1] 21.1% | [2] 4.5% | [3] 12.8% | [4] 10.8% | [5] 18.4% | [6] 6.95%

C=C1C[C@]23CC[C@@H]4C(CO)(CO)CC(=O)C[C@]4(C)[C@@H]2C(O)C[C@H]1C3 (stereo not given in full)
inactive: [1] 30.6% | [2] 17.9% | [3] 17.8% | [4] -5.05% | [5] 7.05% | [6] 30.9%

N#Cc1c2c(c(=O)n3c1[nH]c1ccccc13)CCC2
inactive: [1] -23.9% | [2] 11.4% | [3] -15.6% | [4] -3.25% | [5] -1.6% | [6] -8.2%

CCCCCCC1(/C=C/c2ccc(Cl)c(Cl)c2)OCCCO1
inactive: [1] 6.15% | [2] 12.2% | [3] 12.6% | [4] -1.55% | [5] 3.2% | [6] 8.1%

S=c1nc[nH][nH]1
inactive: [1] 21.5% | [2] -3.7% | [3] 15.6% | [4] -8.65% | [5] 1.4% | [6] 21.6%

Cc1ccc(S(=O)(=O)OCCN2C(=O)CCC2=O)cc1
inactive: [1] 12.8% | [2] 8.8% | [3] 4.65% | [4] 9.5% | [5] -0.95% | [6] 15.8%

O=C1C2=C(OCO2)C(=O)C2=C1OCO2
inactive: [1] 2.65% | [2] 20.8% | [3] 21.1% | [4] 3.7% | [5] 9.95% | [6] 3.2%

CCCCOC(OCCCC)C(C)(C)CN(C)C
inactive: [1] 14.9% | [2] 13.2% | [3] 13.4% | [4] 17.9% | [5] 7.15% | [6] 19.1%

CS(C)=O.[Cl-].[Cl-].[NH-]CC(O)C[N-]CC(O)CN.[Pt+4] (stereo not given)
inactive: [1] -9.2% | [2] -19.7% | [3] -20.4% | [4] -9.65% | [5] -3.5% | [6] 9.55%

CC1C/C(=C\c2ccccc2)C(=O)/C1=C/c1ccccc1 (stereo not given)
inactive: [1] -3.6% | [2] 17.4% | [3] 7.3% | [4] -6.4% | [5] -2.75% | [6] -15.9%

NC(N)=NCCCCC(=O)Nc1ccc(S(N)(=O)=O)cc1
inactive: [1] 6.15% | [2] -0.65% | [3] -13.2% | [4] -6.15% | [5] -3.75% | [6] -19.2%

O=C1NC2(c3ccccc3)CCCCC2O1 (stereo not given)
inactive: [1] -4.95% | [2] -3.05% | [3] -5.95% | [4] 1.95% | [5] -6.35% | [6] -6.6%

CC1/C(=N\Nc2ccc([N+](=O)[O-])cc2[N+](=O)[O-])CCC2C1(C)CCC1C2(C)CCC2(C)C3CC(C)(C)CCC3(C)CCC12C (stereo not given)
inactive: [1] -5.8% | [2] -9.1% | [3] 9.8% | [4] -16.6% | [5] 13.2% | [6] 6.25%

CC1CN(C(=O)/C=C/C(=O)OC2CCCCC2)C(C)CN1C(=O)/C=C/C(=O)OC1CCCCC1 (stereo not given)
inactive: [1] 0.2% | [2] -3.15% | [3] -7.9% | [4] 1.7% | [5] -4.45% | [6] -27.2%

CCc1nc(N)nc(N)c1-c1ccc(OC)c([N+](=O)[O-])c1
inactive: [1] 3.25% | [2] -14.7% | [3] -27.2% | [4] 24.9% | [5] -21.4% | [6] 7.9%

COc1cccc(C(N)=O)c1OC
inactive: [1] 3.35% | [2] 8.05% | [3] -10.9% | [4] -22.4% | [5] 11.7% | [6] -15.2%

CSc1nc(NC2OCC(OC(C)=O)C(OC(C)=O)C2OC(C)=O)c2c(n1)OCC2=O (stereo not given)
inactive: [1] -17% | [2] -21.6% | [3] -21.6% | [4] 6.1% | [5] 13.4% | [6] -10.5%

CC1(C)CNC[C@](C)(OCCCO[C@@]2(C)CNCC(C)(C)NC2=O)C(=O)N1
inactive: [1] -11.4% | [2] -33.5% | [3] -21.2% | [4] 25.6% | [5] 3.95% | [6] -9.45%

CC(C)CC(O)C(C)C (stereo not given)
inactive: [1] -18.3% | [2] -15.8% | [3] 0.15% | [4] 31.3% | [5] -6.8% | [6] 1.35%

CC1=C(O)/C(=C/C(C)CCC/C(C)=C/C=C/C(C)CCCc2ccoc2)OC1=O (stereo not given)
inactive: [1] 3.05% | [2] -4.65% | [3] 2.9% | [4] 23.8% | [5] 7.45% | [6] 3.1%

CC1CCCCN1Cc1ccccc1COC(=O)c1ccc([N+](=O)[O-])cc1 (stereo not given)
inactive: [1] 10.6% | [2] -5.05% | [3] 4.8% | [4] -29.1% | [5] 4.05% | [6] 18.6%

CCOC(=O)c1c(-c2ccc([N+](=O)[O-])cc2)c(/C=N\O)n(-c2ccccc2)c1C
inactive: [1] 1.45% | [2] 6.7% | [3] 3.3% | [4] -17% | [5] -1.95% | [6] 20%

[N-]=[N+]=N[Si](c1ccccc1)(c1ccccc1)c1ccccc1
inactive: [1] -17.1% | [2] -11.4% | [3] 2.35% | [4] 7.6% | [5] -7.7% | [6] 7.25%

c1ccc(-c2nc(-c3ccccc3)c(-c3ccccc3)[nH]2)cc1
inactive: [1] -0.85% | [2] 28.1% | [3] 12.2% | [4] 11.2% | [5] 5.05% | [6] -36.2%

Clc1cccc(-c2nc3cccc4c3n2Cc2ncccc2-4)c1
inactive: [1] -47.8% | [2] -37% | [3] -42.5% | [4] -9.4% | [5] 0.65% | [6] -44.4%

O=C(O)c1ccc(OCC(=O)c2ccccc2)cc1
inactive: [1] 6.35% | [2] 16.9% | [3] -5.6% | [4] -6.65% | [5] 36.1% | [6] 8.25%

CCOC(=O)/C=C1/Nc2cc(F)c(F)cc2NC1=O
inactive: [1] -36.1% | [2] 14.1% | [3] 16% | [4] 13.8% | [5] 14.6% | [6] -56%

Cc1cc(-c2ccccc2)nc(Nc2nc3ccccc3o2)n1
inactive: [1] 9.2% | [2] 1.1% | [3] 10.6% | [4] 6.35% | [5] -9.45% | [6] -2.3%

c1cc[n+](-c2nc3ccccc3[n-]2)cc1
inactive: [1] 2.75% | [2] -7% | [3] 6.25% | [4] -18.5% | [5] -13.8% | [6] 3.5%
